Results as given in PubChem BioAssay (Tox21).
Results filed as inconclusive are left out. Calls of active or inactive are those of the source. Unless noted, calls follow the shape of the dose curve; as a rule, active = well fitted curve in the direction sought with a large enough effect in the repeat runs; inconclusive = weak or mixed curves; inactive = no such curve, though single readings can be large; an effect the other way counts as inactive or inconclusive.

Experiments:
[1] = qHTS assay to identify small molecule agonists of the peroxisome proliferator-activated receptor delta (PPARd) signaling pathway - cell viability counter screen (AID 743211); also: nearly all actives have a fitted effect of over 55% in size
Method in brief: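 Tox21 library compounds, delivered in DMSO, were incubated 17 h with PPARd-bla HEK293H cells; cytotoxicity was taken from CellTiter-Glo luminescence read 30 min after reagent addition.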

[2] = target: Peroxisome proliferator-activated receptor delta (Homo sapiens) (UniProt Q03181); assay: qHTS assay to identify small molecule agonists of the peroxisome proliferator-activated receptor delta (PPARd) signaling pathway (AID 743212; calls by dose curve)
Method in brief: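 Beta-lactamase reporter readout: a ratiometric FRET signal from the LiveBLAzer substrate after 2 h at room temperature. Compound exposure at 37 °C in PPARδ-bla HEK293H cells driven by an upstream activator sequence.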

[3] = qHTS assay to identify small molecule antagonists of the peroxisome proliferator-activated receptor delta (PPARd) signaling pathway - cell viability counter screen (AID 743213); also: nearly all actives have a fitted effect of over 50% in size
Method in brief: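 HEK293H cells with the PPARd UAS-bla reporter, co-treated 17 h at 37 C with compounds and L165041 (300 nM final), were lysed with CellTiter-Glo. Luminescence indicated viable cell content.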

[4] = qHTS assay to identify small molecule agonists of the farnesoid-X-receptor (FXR) signaling pathway - cell viability counter screen (AID 743218); also: nearly all actives have a fitted effect of over 45% in size
Method in brief: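 Luminescence from CellTiter-Glo, read after 30 min at RT, reports viability of GeneBLAzer FXR-UAS-bla HEK 293T cells treated 16 h with compounds in the wells used for the beta-lactamase reporter.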

[5] = qHTS assay to identify small molecule antagonists of the farnesoid-X-receptor (FXR) signaling pathway - cell viability counter screen (AID 743221; active = well fitted cell-killing curve with a large enough effect in the repeat runs, not every such curve was filed as active; also: nearly all actives have a fitted effect of over 50% in size)
Method in brief: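 Cytotoxicity is taken from ATP luminescence (CellTiter-Glo, 30 min, room temperature) in FXR-bla HEK 293T cells previously incubated 16 h at 37 C with compound and chenodeoxycholic acid at 50 uM final.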

[6] = target: Vitamin D3 receptor (Homo sapiens) (UniProt P11473); assay: qHTS assay to identify small molecule antagonists of the vitamin D receptor (VDR) signaling pathway (AID 743223; active = well fitted inhibition curve with a large enough effect in the signal ratio in the repeat runs, not every such curve was filed as active; the % refers to the signal ratio)
Method in brief: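 Quantitative HTS in VDR-bla reporter cells stimulated with 1alpha,25-dihydroxyvitamin D3, 3 nM final. Compound exposure 16 h, 37C, 5% CO2. Read-out: beta-lactamase FRET substrate fluorescence, 2 h RT.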

[7] = qHTS assay to identify small molecule agonists of the vitamin D receptor (VDR) signaling pathway - cell viability counter screen (AID 743224); also: series mostly up to about 63 µM; nearly all actives have a fitted effect of over 50% in size
Method in brief: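 Cytotoxicity counter screen: VDR-bla cells, 16 h compound exposure at 37C, 5% CO2; CellTiter-Glo luminescence, 30 min RT, same wells as bla read.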

[8] = qHTS assay to identify small molecule antagonists of the vitamin D receptor (VDR) signaling pathway - cell viability counter screen (AID 743225); also: nearly all actives have a fitted effect of over 50% in size
Method in brief: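 Same-well multiplex: following 16 h treatment of HEK 293T cells carrying a UAS-driven beta-lactamase reporter with compound and agonist (3 nM final), and a 2 h FRET substrate step, CellTiter-Glo was added and luminescence read after 30 min.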

[9] = qHTS assay to identify small molecule agonists of the NFkB signaling pathway - cell viability counter screen (AID 1159515; calls by dose curve; also: series mostly up to about 61 µM; nearly all actives have a fitted effect of over 55% in size)
Method in brief: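 ME-180 NFkB-bla cells, 2,000/well; overnight attach; compound 5 hr, 37 C/5% CO2; LiveBLAzer substrate 1.5 hr RT; then CellTiter-Glo in same wells, 30 min RT, luminescence read.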

[10] = qHTS assay to identify small molecule agonists of the endoplasmic reticulum stress response signaling pathway (AID 1159516; active = well fitted activation curve with a large enough effect in the signal ratio in the repeat runs, not every such curve was filed as active; the % refers to the signal ratio)
Method in brief: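 HeLa ESRE-bla reporter line; cpd 5 h, 37 C/5% CO2; LiveBLAzer B/G FRET substrate 2 h RT; ex 405, em 460/530 nm.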

[11] = qHTS assay to identify small molecule agonists of the endoplasmic reticulum stress response signaling pathway - cell viability counter screen (AID 1159517; calls by dose curve)
Method in brief: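 ESRE-bla HeLa cells (1,500/well) were plated overnight at 37 C and exposed to compounds for 5 hr. After the 2 hr beta-lactamase substrate read, CellTiter-Glo went into the same wells, and luminescence was read after 30 min at room temperature.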

[12] = qHTS assay to identify small molecule antagonists of the retinoid-related orphan receptor gamma (ROR-gamma) signaling pathway - cell viability counter screen (AID 1159520); also: nearly all actives have a fitted effect of over 50% in size
Method in brief: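 Cytotoxicity was read from cellular ATP (CellTiter-Glo luminescence) after 16 hr at 37 C with 1 uM doxycycline induction. The inducer was added 2 hr after compound transfer to Tet-on ROR gamma CHO cells.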

[13] = target: Nuclear receptor ROR-gamma (Homo sapiens) (UniProt P51449); assay: qHTS assay to identify small molecule antagonists of the retinoid-related orphan receptor gamma (ROR-gamma) signaling pathway (AID 1159521)
Method in brief: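 Inducible-expression reporter assay: doxycycline (1 uM final) switched on RORγ in CHO cells bearing a ROR response element-luciferase construct, with test compounds present from 2 h beforehand. Decreased luminescence after 16 h defined antagonist activity.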

[14] = qHTS assay to identify small molecule agonists of the AP-1 signaling pathway - cell viability counter screen (AID 1159525; calls by dose curve; also: nearly all actives have a fitted effect of over 55% in size)
Method in brief: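 Intracellular ATP by Cell Titer Glo luminescence (30 min, RT) in the same ME-180 AP-1-bla wells after the 5 h compound exposure at 37 °C. Normalised to tetra n-octyl ammonium bromide and DMSO controls.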

[15] = qHTS assay to identify small molecule agonists of the AP-1 signaling pathway (AID 1159526; calls by dose curve)
[16] = target: Peroxisome proliferator-activated receptor delta (Homo sapiens) (UniProt Q03181); assay: qHTS assay to identify small molecule antagonists of the peroxisome proliferator-activated receptor delta (PPARd) signaling pathway (AID 743215; active = well fitted inhibition curve with a large enough effect in the signal ratio in the repeat runs, not every such curve was filed as active; the % refers to the signal ratio;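 also: cells stimulated with agonist L165041 at 300 nM final during compound exposure; series mostly up to about 62 µM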)
Method in brief: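 HEK293H GeneBLAzer PPARd UAS-bla reporter cells; cpd + L165041 300 nM final, 17 h 37 C; LiveBLAzer B/G FRET substrate 2 h RT; fluorescence intensity read-out. Antagonist mode.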

[17] = target: Vitamin D3 receptor (Homo sapiens) (UniProt P11473); assay: qHTS assay to identify small molecule agonists of the vitamin D receptor (VDR) signaling pathway (AID 743222; calls by dose curve)
Method in brief: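 Beta-lactamase reporter readout (LiveBLAzer B/G FRET, 2 h RT) in VDR-bla cells after 16 h compound treatment at 37C, 5% CO2; cells pre-incubated 4 h before pin transfer of DMSO solutions.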

Measured: Potency

Sequence of Peroxisome proliferator-activated receptor delta (Homo sapiens) (Q03181 whole entry, looked up): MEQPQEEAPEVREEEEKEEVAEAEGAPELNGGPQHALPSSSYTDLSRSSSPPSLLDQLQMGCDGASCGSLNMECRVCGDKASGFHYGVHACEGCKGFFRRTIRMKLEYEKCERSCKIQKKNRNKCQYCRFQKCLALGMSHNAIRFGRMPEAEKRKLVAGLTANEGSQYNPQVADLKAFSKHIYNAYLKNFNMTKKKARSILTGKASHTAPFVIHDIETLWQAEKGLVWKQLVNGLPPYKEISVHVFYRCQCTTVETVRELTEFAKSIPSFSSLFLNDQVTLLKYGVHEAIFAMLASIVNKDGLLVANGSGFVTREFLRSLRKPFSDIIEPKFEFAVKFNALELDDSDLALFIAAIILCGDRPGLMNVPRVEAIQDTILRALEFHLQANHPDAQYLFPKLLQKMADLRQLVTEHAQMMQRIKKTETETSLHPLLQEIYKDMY
Sequence of Vitamin D3 receptor (Homo sapiens) (P11473 whole entry, looked up): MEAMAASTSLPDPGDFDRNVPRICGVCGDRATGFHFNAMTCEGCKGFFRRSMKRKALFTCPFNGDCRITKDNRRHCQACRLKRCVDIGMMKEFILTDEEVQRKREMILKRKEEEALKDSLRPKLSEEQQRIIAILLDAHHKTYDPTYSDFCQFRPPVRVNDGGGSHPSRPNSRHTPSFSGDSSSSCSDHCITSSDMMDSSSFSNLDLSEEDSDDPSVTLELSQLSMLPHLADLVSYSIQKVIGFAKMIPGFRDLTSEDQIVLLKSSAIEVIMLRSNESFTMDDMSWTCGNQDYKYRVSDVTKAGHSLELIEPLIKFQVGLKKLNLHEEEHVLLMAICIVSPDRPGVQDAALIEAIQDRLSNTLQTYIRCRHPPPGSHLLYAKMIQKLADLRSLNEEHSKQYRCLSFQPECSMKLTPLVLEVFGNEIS

c1ccc(-c2nc[nH]c2-c2ccccc2)cc1
inactive: [1] | [2] | [3] | [4] | [5] | [6] | [7] | [8] | [9] | [10] | [11] | [12] | [13] | [14] | [15]

c1ccc(CNCc2ccccc2)cc1
inactive: [1] | [2] | [16] | [4] | [5] | [17] | [6] | [7] | [8] | [9] | [10] | [11] | [12] | [13] | [14] | [15]

CCN(CC)CCc1nc(-c2ccccc2)no1
inactive: [1] | [2] | [3] | [4] | [7] | [8] | [9] | [10] | [11] | [12] | [13] | [14] | [15]

CCN(CC)C(C)=O
inactive: [1] | [2] | [3] | [16] | [5] | [17] | [6] | [7] | [9] | [10] | [11] | [12] | [13] | [14] | [15]

COCCOCCOCCOCCOC
inactive: [1] | [2] | [3] | [4] | [6] | [7] | [8] | [9] | [10] | [11] | [12] | [13] | [14] | [15]

CC(C)(C)c1ccc(S)cc1
inactive: [1] | [2] | [3] | [16] | [4] | [5] | [17] | [6] | [7] | [8] | [9] | [10] | [11] | [12] | [13] | [14] | [15]

Oc1ccc(C(O)CNCCCCCCNCC(O)c2ccc(O)c(O)c2)cc1O (centres undefined)
inactive: [1] | [2] | [3] | [4] | [5] | [17] | [8] | [9] | [10] | [11] | [12] | [13] | [14] | [15]

CCC(C)N(C)C(=O)c1cc2ccccc2c(-c2ccccc2Cl)n1 (centres undefined)
inactive: [1] | [2] | [3] | [4] | [5] | [8] | [9] | [10] | [11] | [12] | [13] | [14] | [15]

CC(=O)Nc1ccc(/C=N/NC(N)=S)cc1
inactive: [1] | [2] | [3] | [16] | [4] | [5] | [17] | [8] | [9] | [10] | [11] | [12] | [13] | [14] | [15]

Nc1nc(CC(=O)O)cs1
inactive: [1] | [2] | [3] | [16] | [4] | [5] | [17] | [6] | [7] | [8] | [9] | [10] | [11] | [12] | [13] | [14] | [15]
